Keap1 Nrf2 FP = disrupts human Keap1 binding to Nrf2 peptide | Q14145 | Keap1 Kelch-Nrf2 peptide fluorescence polarization, 1536-well | inhibition, % at 9.4 µM | hit rate 0.15% among 340,000 | AID 504523; in the data active = inhibition above about 12%;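 note: human Keap1 Kelch domain with fluorescein labeled Nrf2 9mer peptide probe; 0% = neutral control wells and 100% = peptide positive control; higher means more block of Keap1 binding to Nrf2 peptide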
Target sequence (Q14145 whole entry, looked up, the tested form may be a part): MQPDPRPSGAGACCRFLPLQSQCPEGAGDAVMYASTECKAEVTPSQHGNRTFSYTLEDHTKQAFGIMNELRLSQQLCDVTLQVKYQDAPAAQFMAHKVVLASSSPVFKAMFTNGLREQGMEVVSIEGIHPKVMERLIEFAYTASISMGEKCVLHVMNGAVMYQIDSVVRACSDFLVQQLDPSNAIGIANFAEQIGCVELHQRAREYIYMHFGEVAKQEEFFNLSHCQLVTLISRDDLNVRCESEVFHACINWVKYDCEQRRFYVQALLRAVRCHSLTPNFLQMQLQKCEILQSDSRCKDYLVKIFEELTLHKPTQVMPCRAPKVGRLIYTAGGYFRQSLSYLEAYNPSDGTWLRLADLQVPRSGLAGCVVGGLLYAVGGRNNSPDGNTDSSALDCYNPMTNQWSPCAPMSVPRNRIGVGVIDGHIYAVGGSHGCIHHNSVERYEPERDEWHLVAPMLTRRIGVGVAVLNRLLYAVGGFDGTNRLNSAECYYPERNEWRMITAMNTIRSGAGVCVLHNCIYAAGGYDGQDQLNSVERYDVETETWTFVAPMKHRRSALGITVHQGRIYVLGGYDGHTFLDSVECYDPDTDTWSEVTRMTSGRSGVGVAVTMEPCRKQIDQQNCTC
LANA-H2A inh = blocks KSHV LANA binding to histone H2A/H2B. cell-free LANA-H2A/H2B peptide, fluorescence polarization. AID 2629. hit rate 0.6% among 320,000. inhibition, % (test concentration not listed). Q9QR71; in the data active = inhibition mostly above about 10%, no sharp cut-off; inactive = mostly below about 6.7%
Cardiac RTF inh = cardiac RTF calcium desensitization; inhibition, % at 7.15 µM; hit rate 0.12% among 340,000; P19429+P45379; IANBD-labeled cardiac RTF, Ca2+ fluorescence;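 active = inhibition above the mean inhibition of all tested compounds plus 3 SD, cut at about 17% in these data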;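 note: assay run at fixed EC70 calcium of 1.6 mM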
RTF Ca sens act = cardiac RTF calcium sensitization. P19429+P45379. hit rate 0.24% among 340,000. activation, % at 7.2 µM. IANBD-labeled TnC RTF fluorescence at EC20 calcium; 0% EC20 calcium, 100% full calcium;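 active = activation above the mean over all tested compounds plus 3 SD, cut at about 30% in these data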;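 note: rise in fluorescence read as greater calcium sensitivity of cardiac thin filaments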
C-LANA FP = KSHV C-LANA DNA binding inhibition. hit rate 0.078% among 340,000. inhibition, % at 9 µM. MBP-C-LANA/FAM-LBS DNA binding, fluorescence polarization;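 active = highest replicate inhibition at or above 60% at 9 µM, even if other replicates fall short; inactive = all replicates below 60% inhibition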;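 note: 0% = neutral control wells and 100% = 4 µM acridine orange control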
Active calls of the source: *; . = no result given; + = active, no number; ! = repeats disagree. In the library only some 0.98% were active in any assay of this set; here they are far more common.

SMILES	Keap1 Nrf2 FP	LANA-H2A inh	Cardiac RTF inh	RTF Ca sens act	C-LANA FP
CC1CCCCN1S(=O)(=O)c1ccc(C(=O)Nc2sccc2C(N)=O)cc1 (stereo not given)	2	6	1	-7	-1
CCCCn1nc(C(=O)NCC(=O)Nc2c(C)cccc2C)c2ccccc2c1=O	-4	+	-2	1	-1
Cn1nc(CC(=O)Nc2cccnc2N2CCOCC2)c2ccccc2c1=O	.	38*	.	.	.
O=C(O)c1ccccc1NS(=O)(=O)c1ccc(N/N=C/c2ccc(O)c(O)c2)c([N+](=O)[O-])c1	8	.	3	-10	80*
CN(CC(=O)Nc1cccc(F)c1)C(=O)c1cn(-c2ccccc2)nc1-c1cccs1	-1	4	2	1	0
COc1cccc(NC(=O)[C@H](CC(C)C)NC(=O)N2CCn3c2nc2ccccc23)c1	-1	5	2	-6	-2
CC(C)[C@H](NC(=O)OCc1ccccc1)C(=O)OCC(=O)N1CCN(c2ccc(F)cc2)CC1	5	-1	-3	3	-1
Cc1ccc(N2CC(C(=O)Nc3ccccc3C(=O)NC3CCCCC3)CC2=O)cc1C (stereo not given)	-8	-3	1	-3	0
Cc1ccc(O)c(C(=O)c2cnc3c(c2)c(=O)n(C)c(=O)n3C)c1	-1	-7	.	.	1
CCN(C(=O)CN1C(=O)NC(c2ccccc2)(c2ccc(C)c(C)c2)C1=O)C1CCS(=O)(=O)C1 (stereo not given)	2	-4	7	-7	-2
CCN(CC)S(=O)(=O)c1ccc(N2CC(C(=O)NCCC3=CCCCC3)CC2=O)cc1 (stereo not given)	0	0	-5	0	0
CN(C)c1ccc(/C=C/c2cc[n+](C)cc2)cc1	-27	-22	-41	47*	-13
CN(C)CC(O)COc1cc2ccccc2cc1C(=O)N1CCCCC1 (stereo not given)	-7	0	2	3	-2
COc1ccc(NC(=O)c2ccco2)cc1NC(=O)c1ccc(Br)o1	-2	-4	8	-1	-1
O=C(c1ccccn1)N(CC1CCCO1)C1(C(=O)NC2CCCCC2)CCCCC1 (stereo not given)	-5	25*	3	4	0
CC(C)(C)N(Cc1ccccc1)C(=O)CN1C(=O)c2ccccc2C1=O	2	-5	6	-5	-1
Cc1cc(CSC(=N)N)c(CSC(=N)N)cc1C	-6	19*	-2	7	-2
CCC1(CC)SCCNC1=O	-2	.	1	0	-3
COc1ccccc1NC(=O)N1CCC(c2nc3ccccc3o2)CC1	0	-4	-6	3	0
O=C(c1ccccc1F)N1CCN(Cc2ccc3c(c2)OCO3)CC1	1	-6	-5	0	-1
CSc1nc(-c2ccccc2)cn1-c1ccc(NC(C)=O)cc1	-3	37*	3	-6	1
COc1ccc(S(=O)(=O)N2CCC(C(=O)NCCC3=CCCCC3)CC2)cc1C	-7	34*	3	5	2
CC1=CC(=O)c2ccccc2C1=O	-2	-8	3	-4	1
COC(=O)CN1C(=O)S/C(=C/c2ccc(N3CCCCC3)o2)C1=O	-132	-59	-291	322*	-44
CCCCCCCN1C2=NCCCN2c2ccccc21	-1	-2	-14	-3	-1
SMILES	Keap1 Nrf2 FP	LANA-H2A inh	Cardiac RTF inh	RTF Ca sens act	C-LANA FP
Cc1cc(C(=O)N2CCCC2C(=O)O)c(C)o1 (stereo not given)	2	18*	0	-3	1
Cc1cc(/C=C2/C(=O)N(C)C(=S)N2C)ccc1N1CCCC1	-18	-3	-94	32*	-15
C=CCN1C=CC(=CC=C(C#N)C#N)C=C1	-118	-28	-46	44*	-30
O=S(=O)(c1ccc(Br)cc1)c1nc(-c2ccco2)oc1NCCCn1ccnc1	-7	.	2	-2	0
CC(=O)Nc1ccc(S(=O)(=O)Nc2nc3ccccc3nc2Nc2ccc(C(=O)O)c(O)c2)cc1	4	0	2	-6	90*
O=C(CCN1C(=O)/C(=C/c2ccco2)SC1=S)Nc1ccc(C(=O)O)c(O)c1	-3	7	0	-6	88*
CCO[C@H]1OC(C(=O)NCc2nc3ccccc3[nH]2)=C[C@@H](C2CCCCC2)[C@@H]1CCCO	-4	18*	-6	6	-1
CS(=O)(=O)N1CCN(C(=O)c2cc(-c3ccccc3)nc3ccccc23)CC1	1	9.7*	-13	-8	-1
Cc1cccc(Nc2ncccc2C(=O)O)c1C	-5	59*!	-3	-7	0
COc1ccc2c(c1)C(=O)C1NC(=O)NC(=O)C1(Br)N2 (stereo not given)	-1	.	-2	-3	-1
CC(=NNC(=O)c1ccncc1)c1ccccc1O	-6	.	-13	1	-1
CN(C)S(=O)(=O)c1cccc(NC(=O)CCc2c[nH]c3ccccc23)c1	-2	+	-10	15	2
Cc1n[nH]c(=O)c2c(NC(=O)CSc3nnc(-c4ccco4)n3C)oc(C)c12	-1	92*	-3	-2	0
Cc1ccc(-c2ccc(/C=C(\C#N)C(N)=S)n2C)cc1	0	26*	-3	2	1
Cc1nc(N)nc(N(C)c2ccccc2)c1Br	0	.	-12	3	-1
CCCN1C(=O)/C(=C/c2ccc(N3CCOCC3)cc2)NC1=S	-14	-2	-26	22	-3
Cc1csc(-c2coc3cc(O)cc(C)c3c2=O)n1	5	8.1*	4	-1	1
CC(OC(=O)/C(C#N)=C/c1ccc(N(C)C)cc1)C(=O)N(C)Cc1ccccc1 (stereo not given)	-9	-8	-48	30*	3
COc1ccc(N(CC(=O)N2CCc3ccccc3C2)S(C)(=O)=O)cc1Cl	-4	3	-1	-1	-1
CCOC(=O)/C(=N/Nc1ccc(Br)cc1)N1CC(C)OC(C)C1 (stereo not given)	-3	.	-6	0	1
COc1ccccc1CCNC(=O)CN1C(=O)c2ccccc2S1(=O)=O	-1	2	1	-3	0
Cc1ccc(C2(C)NC(=O)N(CC(=O)N(Cc3ccccc3)C(C)(C)C)C2=O)cc1 (stereo not given)	2	17*	-1	-9	-1
